Results reported in PubChem BioAssay (NCI).
This is part of a sample that, as a whole, favours compounds with a hit. Of some 79,000 tested, about 15% had one in any assay. Activity calls are given as the source filed them. Rule as the data show it: active = growth inhibition above about 70%; inactive = the rest.

What was measured:
[1] = NCI Yeast Anticancer Drug Screen. Data for the rad50 strain (AID 155);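 also: 0% = growth of vehicle-only cultures of the same strain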; conditions: S. cerevisiae rad50 strain growth inhibition, stronger effect = higher value
Method in brief: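 Cells are treated with compound, grown, and their growth is then scored against vehicle-only cultures of the same repair-deficient yeast strain.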

[2] = NCI Yeast Anticancer Drug Screen. Data for the mec2-1 strain (AID 157); conditions: S. cerevisiae mec2-1 strain, stronger effect = higher value
Method in brief: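 Cells of the genetically defined mec2-1 yeast strain are incubated with test compound. Inhibition of growth is calculated against vehicle-treated controls.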

[3] = NCI Yeast Anticancer Drug Screen. Data for the sgs1 mgt1 strain (AID 161);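 also: 0% = growth of cultures given vehicle only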; conditions: S. cerevisiae sgs1 mgt1 strain, stronger effect = higher value
Method in brief: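 Genetically altered yeast, compound exposure, growth inhibition relative to vehicle.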

[4] = NCI Yeast Anticancer Drug Screen. Data for the cln2 rad14 strain (AID 165);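 also: 0% = growth equal to vehicle treated cultures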; conditions: S. cerevisiae cln2 rad14 strain, stronger effect = higher value
Method in brief: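 The screen exposed genetically defined yeast (cln2 rad14) to test compounds and scored growth inhibition relative to vehicle-treated controls.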

[5] = NCI Yeast Anticancer Drug Screen. Data for the bub3 strain (AID 167); conditions: S. cerevisiae bub3 mutant strain, stronger effect = higher value
Method in brief: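 Part of a panel of yeast mutants defective in DNA damage repair or cell cycle regulation. Each strain is grown with compound, and inhibition is calculated relative to solvent-treated cultures.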

[6] = NCI Yeast Anticancer Drug Screen. Data for the mlh1 rad18 strain (AID 175); conditions: S. cerevisiae mlh1 rad18 strain growth inhibition, stronger effect = higher value
Method in brief: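 Compound-treated yeast growth, normalised to vehicle controls. Strain bears defined DNA repair mutations.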

[7] = at 5.0 µM (retest, dose inferred, filed as 0.5)
[8] = at 50.0 µM (retest, dose inferred, filed as 5.0)

Measured: growth inhibition

Cc1[nH]c(=O)[nH]c(=S)c1C(=O)NC1C2CCCCC2NC2CCCCC21 (configuration not stated)
inactive: [1]; [7] 67% | [2]; [7] 49% | [3]; [7] 49% | [5]; [7] 48% | [6]; [7] 46%
active: [1]; [8] 96% | [1]; at 50.0 µM 75.5% | [2]; [8] 97% | [2]; at 50.0 µM 83.3% | [3]; [8] 97% | [3]; at 50.0 µM 76.4% | [4]; [7] 74% | [4]; [8] 98% | [4]; at 50.0 µM 85% | [5]; [8] 97% | [5]; at 50.0 µM 77.8% | [6]; [8] 96% | [6]; at 50.0 µM 71.9%

OC(c1ccccc1)c1cccc2ccccc12 (configuration not stated)
inactive: [1]; [7] -1% | [1]; [8] 47% | [2]; [7] -5% | [2]; [8] 14% | [2]; at 50.0 µM 67.3% | [3]; [7] 20% | [3]; [8] 25% | [3]; at 50.0 µM -1.85% | [4]; [7] -8% | [4]; [8] 18% | [4]; at 50.0 µM 44.8% | [5]; [7] -1% | [5]; [8] 30% | [5]; at 50.0 µM 67% | [6]; [7] -1% | [6]; [8] 25% | [6]; at 50.0 µM 43.1%
active: [1]; at 50.0 µM 91.3%

Nc1cc2[nH]c(=O)c3cc(Cl)ccc3c2cc1Cl
active: [1]; [7] 83% | [1]; [8] 94% | [1]; at 50.0 µM 89.8% | [2]; [8] 79% | [3]; [8] 86% | [6]; [8] 95%
inactive: [2]; [7] 7% | [2]; at 50.0 µM -3.35% | [3]; [7] 26% | [3]; at 50.0 µM 47.6% | [4]; [7] 8% | [4]; [8] 58% | [4]; at 50.0 µM -24.2% | [5]; [7] 8% | [5]; [8] 59% | [5]; at 50.0 µM -5.15% | [6]; [7] 65% | [6]; at 50.0 µM 61.2%

NC(=O)N/N=C1/CC2CCCCC2c2ccccc21 (configuration not stated)
inactive: [1]; [7] 12% | [1]; at 50.0 µM 67.8% | [2]; [7] -4% | [2]; at 50.0 µM 13% | [3]; [7] -2% | [3]; [8] 66% | [3]; at 50.0 µM 58% | [4]; [7] 0% | [4]; [8] 69% | [4]; at 50.0 µM 19.2% | [5]; [7] 0% | [6]; [7] -6% | [6]; at 50.0 µM 23.5%
active: [1]; [8] 92% | [2]; [8] 86% | [5]; [8] 94% | [5]; at 50.0 µM 86.2% | [6]; [8] 94%

CCc1nc(N)nc(N)c1-c1ccc(NCCc2ccccc2)c([N+](=O)[O-])c1
inactive: [1]; [7] 13% | [1]; [8] 16% | [1]; at 50.0 µM 25.9% | [2]; [7] 9% | [2]; [8] 8% | [2]; at 50.0 µM -2.75% | [3]; [7] 17% | [3]; [8] 19% | [3]; at 50.0 µM 5.15% | [4]; [7] 7% | [4]; [8] 6% | [4]; at 50.0 µM 9.75% | [5]; [7] 13% | [5]; [8] 15% | [5]; at 50.0 µM 14.4% | [6]; [7] 7% | [6]; [8] 19% | [6]; at 50.0 µM 24.9%

CCCCCCCCCCCc1ccn[nH]1
active: [1]; [8] 98% | [1]; at 50.0 µM 98.4% | [2]; [8] 99% | [2]; at 50.0 µM 99.3% | [3]; [8] 99% | [3]; at 50.0 µM 99.3% | [4]; [8] 99% | [4]; at 50.0 µM 98.3% | [5]; [8] 98% | [5]; at 50.0 µM 99% | [6]; [8] 98% | [6]; at 50.0 µM 98.9%
inactive: [1]; [7] -7% | [2]; [7] 3% | [3]; [7] 9% | [4]; [7] -18% | [5]; [7] 14% | [6]; [7] -3%

CN(C)CC1CCC/C(=C\c2ccc(Cl)c(Cl)c2)C1=O (configuration not stated)
inactive: [1]; [7] 19% | [1]; at 50.0 µM 69.3% | [2]; [7] 9% | [3]; [7] -1% | [4]; [7] 7% | [5]; [7] -22% | [6]; [7] 6%
active: [1]; [8] 98% | [2]; [8] 98% | [2]; at 50.0 µM 81.8% | [3]; [8] 97% | [3]; at 50.0 µM 86.5% | [4]; [8] 97% | [4]; at 50.0 µM 86.5% | [5]; [8] 98% | [5]; at 50.0 µM 86% | [6]; [8] 97% | [6]; at 50.0 µM 89.3%

COCC(O)Cn1cc([N+](=O)[O-])nc1C (configuration not stated)
inactive: [1]; [7] 4% | [1]; [8] -1% | [1]; at 50.0 µM 2.7% | [2]; [7] 1% | [2]; [8] -3% | [2]; at 50.0 µM -5.25% | [3]; [7] -1% | [3]; [8] 2% | [3]; at 50.0 µM -4.8% | [4]; [7] 0% | [4]; [8] -2% | [4]; at 50.0 µM 9.45% | [5]; [7] -4% | [5]; [8] -4% | [5]; at 50.0 µM 19.2% | [6]; [7] 6% | [6]; [8] 4% | [6]; at 50.0 µM 9.4%

N=C(N)Sc1ccc([N+](=O)[O-])cc1Cl
active: [1]; [8] 94% | [1]; at 50.0 µM 85.2% | [2]; [8] 96% | [2]; at 50.0 µM 86.8% | [3]; [8] 97% | [3]; at 50.0 µM 90.3% | [4]; [8] 89% | [4]; at 50.0 µM 84.5% | [5]; at 50.0 µM 86.2% | [6]; [8] 96% | [6]; at 50.0 µM 85.7%
inactive: [1]; [7] 45% | [2]; [7] 35% | [3]; [7] 56% | [4]; [7] 36% | [5]; [7] 40% | [5]; [8] 59% | [6]; [7] 63%
